Data taken from the supplement of paper PMC12636033.
± gives the standard deviation of the averaged measurements. Whole data set: some 33,000 sequences, median “E-score (rank enrichment, -0.5 to 0.5)” near -0.0068, cut for the highest 2% near 0.24. The full list was thinned out, with the highest values kept by preference.

Test system: muMax20 (Max(13-93) K31hArg/K57hArg, M65Nle)
Assay: PBM 8-mer E-score (E-score (rank enrichment, -0.5 to 0.5)); higher = stronger preferential binding
Method: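 Protein binding microarray (universal PBM chip covering all 10-mers in fixed probe flanks) with chemically synthesized human Max(13-93) bHLH-LZ analogs (not full-length Max) bearing noncanonical residues (hArg, Tha, Aib, Nle at 65) and aromatic Cys staples. Read-out per 8-mer (and its reverse complement): E-score (rank-based enrichment, -0.5 to 0.5) and Z-score of median probe intensity.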

Sequence	PBM 8-mer E-score
ACGCTACA	0.255 ± 0.047
AACAATAG	0.0278 ± 0.047
AAAACATG	0.279 ± 0.027
GACACTGA	-0.11 ± 0.068
GATGAATC	0.0791 ± 0.018
GCCCACCA	-0.032 ± 0.095
ATTATATA	0.242 ± 0.03
GATGCTGC	-0.0878 ± 0.08
CATAGTAA	0.163 ± 0.055
CTCGAGGA	-0.0146 ± 0.017
CGTGGTAA	0.215 ± 0.06
ACAATCAA	0.0227 ± 0.021
GTCGCGCA	-0.0658 ± 0.12
ACATATAC	0.159 ± 0.052
GCTTTTAA	0.00199 ± 0.15
AAGCTGAT	0.313 ± 0.042
CCTTAACC	-0.159 ± 0.009
AGCACCTG	-0.0212 ± 0.043
GCCTGTTA	0.0517 ± 0.1
GCGTGCTA	0.138 ± 0.033
GAGCATGC	0.217 ± 0.12
GCGACTAC	-0.0421 ± 0.049
CAGTCATA	0.0326 ± 0.1
CAATGATG	-0.00417 ± 0.0019
CTCTTGAC	-0.0583 ± 0.0029

Sequence	PBM 8-mer E-score
GTAAGGCA	0.203 ± 0.12
CCGTTTCC	0.0806 ± 0.018
CACGTTTA	0.0929 ± 0.011
ACGCTCTA	0.000195 ± 0.019
AATACATG	0.205 ± 0.015
GCATATAA	0.113 ± 0.027
CCTGTCGC	-0.224 ± 0.021
ATACATAA	0.255 ± 0.032
CGCAGAGA	-0.0723 ± 0.14
AAAAACCG	0.0778 ± 0.087
AATGAAAA	0.13 ± 0.0019
AATCTTGC	-0.066 ± 0.042
AGGCGGAG	-0.00941 ± 0.016
TATAAACA	0.234 ± 0.022
TACAATAA	0.33 ± 0.008
AACCACGT	0.369 ± 0.057
ACAAAGAT	0.137 ± 0.027
CCTCATCA	-0.0311 ± 0.07
CAAGTGGG	0.0751 ± 0.013
CCGTCGTC	-0.109 ± 0.011
GGGGGACC	-0.296 ± 0.013
CAAAGATG	0.0977 ± 0.0035
CCGGCAAA	-0.223 ± 0.11
GAACGAAA	0.0569 ± 0.079
TAAGAGAA	-0.0222 ± 0.03

Sequence	PBM 8-mer E-score
AACATAAG	0.13 ± 0.07
ACCGCCTA	-0.0164 ± 0.2
AAGGATAC	-0.00358 ± 0.02
TAAGATTA	0.129 ± 0.04
CATCGGGC	-0.209 ± 0.08
GGTTACAC	0.151 ± 0.076
GAATATAC	0.157 ± 0.014
ATTATTAC	0.255 ± 0.028
ATTCATTC	0.287 ± 0.035
GATAGTAC	0.0698 ± 0.03
AATACCTA	0.214 ± 0.067
AATAAAGA	0.18 ± 0.015
AGGTTTCA	-0.031 ± 0.018
CCCGTCTC	-0.0114 ± 0.0032
CCTCTCTC	-0.045 ± 0.086
ACCACCGG	-0.2177 ± 0.00071
AATAATGA	0.269 ± 0.062
AGTATTAA	0.268 ± 0.03
GTGTGATA	0.154 ± 0.018
AAATACAT	0.259 ± 0.061
AATGAATT	0.238 ± 0.013
AATGCGTA	0.0783 ± 0.035
ACAATCAT	0.273 ± 0.042
ATGCAACC	0.225 ± 0.014
AATAAGGG	0.11 ± 0.12

Sequence	PBM 8-mer E-score
CCCCCGAC	-0.232 ± 0.054
ATGATAGC	0.2152 ± 0.0016
AAGATACT	0.117 ± 0.038
CATCCGGC	-0.291 ± 0.032
AGCGTGAG	0.0998 ± 0.075
ACATACAA	0.137 ± 0.076
CAGAGTTA	-0.06527 ± 0.00021
CGTTACCA	0.124 ± 0.012
CAGGCTTC	-0.0969 ± 0.0043
ACAAAAAA	0.249 ± 0.033
CTAAAGCA	0.0825 ± 0.012
CACAGGTG	-0.0404 ± 0.033
ACCGATCC	-0.277 ± 0.0028
CCATGGTA	0.143 ± 0.12
AGCACATA	0.0478 ± 0.12
ATACATTG	0.125 ± 0.013
AATCACGT	0.385 ± 0.046
CATACTTC	0.181 ± 0.048
TCAAGAAA	0.103 ± 0.021
CAAGCGCA	0.284 ± 0.019
ACGGTCCT	-0.272 ± 0.044
AAGCAAAT	0.172 ± 0.025
CGTGCTCA	0.162 ± 0.051
ACAAATAT	0.185 ± 0.027
AGCACATC	-0.0692 ± 0.013

Sequence	PBM 8-mer E-score
GTATTACA	0.3133 ± 0.0018
CCGTGCAC	0.0347 ± 0.013
AATTATTC	0.101 ± 0.071
AGCAGTAT	0.109 ± 0.0063
GAGCCAAC	-0.0474 ± 0.026
ATCAAAAG	0.0605 ± 0.033
GCTTTTCA	0.0793 ± 0.013
ATACAAGA	0.0614 ± 0.015
AATGCTGA	0.088 ± 0.064
CACACGTG	0.426 ± 0.074
CACGTGAC	0.459 ± 0.038
CATTATTC	0.104 ± 0.032
ACACGTGC	0.452 ± 0.05
AGCCAATC	-0.047 ± 0.088
ATATTAAC	0.196 ± 0.0065
ACGTTTGA	0.254 ± 0.015
GTCTAGTA	0.252 ± 0.03
GCTTTTTA	0.292 ± 0.084
CACGCGTA	0.248 ± 0.051
CAATAATC	0.0932 ± 0.028
ACATTTAA	0.258 ± 0.14
ACAATGCG	0.0438 ± 0.031
CTGTAGAA	0.031 ± 0.018
ATTAATCG	0.0839 ± 0.061
ACACATGC	0.22 ± 0.019

Sequence	PBM 8-mer E-score
ACATGTCT	0.183 ± 0.035
ATACCAAC	0.271 ± 0.01
ATGTAGAA	0.264 ± 0.0091
CCACGCGA	0.0738 ± 0.016
ATTAACTA	0.283 ± 0.017
CGGTTCCA	-0.282 ± 0.0036
ACCGAAAC	-0.0608 ± 0.064
AAAAAGAT	0.24 ± 0.03
ATACCTAC	0.129 ± 0.12
CGAGTACC	-0.134 ± 0.016
GTTGTTTA	0.32 ± 0.063
ACAATACT	0.174 ± 0.049
ATAACGCG	0.073 ± 0.11
CCGGTGAC	-0.252 ± 0.12
GGATATTA	0.125 ± 0.09
CGCGCTCA	-0.127 ± 0.012
ACGCTAAG	-0.149 ± 0.038
CAGGGCAC	-0.0777 ± 0.0056
GCGTATTA	0.117 ± 0.082
AGGTTTAG	-0.0204 ± 0.08
TTGTACAA	0.284 ± 0.073
TCATCTCA	-0.000685 ± 0.13
CACTGCAC	-0.0231 ± 0.055
AAAGACGA	0.246 ± 0.0064
ATACACAG	0.0766 ± 0.089

Sequence	PBM 8-mer E-score
CAAAAACC	0.237 ± 0.016
GACATACA	0.167 ± 0.11
ATTGTGGA	0.0503 ± 0.16
AGATTATG	0.00982 ± 0.022
ACTAGATC	-0.0146 ± 0.044
ATATACAA	0.229 ± 0.069
CCGAAAAG	0.0771 ± 0.15
CAATTGTG	0.0641 ± 0.093
AAAGAAAA	0.263 ± 0.074
GGGGCGAA	0.0451 ± 0.035
TCCCCTCA	0.14 ± 0.1
ACGTGGGG	0.16 ± 0.039
ATCAACAG	0.116 ± 0.0076
CCATGTAG	0.0489 ± 0.046
ATTCATTA	0.177 ± 0.078
ATGTATCG	0.213 ± 0.065
GATCTATA	-0.0926 ± 0.0098
CTGTGAAA	0.0471 ± 0.025
AGGCACAA	0.00764 ± 0.053
ATTAACAA	0.246 ± 0.052
ATGCATGC	0.198 ± 0.11
ATTCCCCA	0.209 ± 0.066
GATTATAA	0.242 ± 0.016
GAGGATAA	0.0253 ± 0.093
GACACATA	0.139 ± 0.071

Sequence	PBM 8-mer E-score
GGTTTGTA	-0.00997 ± 0.022
AAGCTTAG	0.0465 ± 0.086
ACCACGTC	0.0772 ± 0.1
ATACCCGC	0.07 ± 0.0011
ACCGGCTG	-0.257 ± 0.018
CAAAGCTC	-0.178 ± 0.079
CTAATACA	0.248 ± 0.047
CTACAAGC	-0.0802 ± 0.066
GCCGGTCA	-0.116 ± 0.078
GCGAACCC	-0.0615 ± 0.025
AGCGTGGA	0.045 ± 0.011
AGAAACCC	0.0541 ± 0.034
ATTACGGA	0.0432 ± 0.041
AAGGGAAG	0.201 ± 0.074
ACATATAA	0.336 ± 0.069
AATATTCG	0.134 ± 0.0048
CCACATGC	0.217 ± 0.057
AGGTCCTA	-0.128 ± 0.083
TCCATGCA	0.105 ± 0.07
ATTCCCGC	-0.0964 ± 0.2
GAAATGTA	0.0974 ± 0.0077
AGGCATGC	0.121 ± 0.03
CTTAATAA	0.0902 ± 0.011
AGGGTGCG	-0.107 ± 0.027
AAGAGCAC	0.00129 ± 0.0028

Sequence	PBM 8-mer E-score
CCCTTTCG	-0.143 ± 0.066
ATCATAAA	0.212 ± 0.046
GTTATAAC	0.187 ± 0.11
TAAATGAA	0.114 ± 0.11
CATTACAA	0.184 ± 0.097
ACAAAAAC	0.178 ± 0.055
AGACATAC	0.0812 ± 0.086
GTTGGTAA	0.0564 ± 0.03
CATAACGA	0.0556 ± 0.017
TATGGAAA	0.148 ± 0.034
ACTCGCTA	-0.111 ± 0.17
AAAAAAAT	0.168 ± 0.066
ACATGTTG	0.271 ± 0.022
CTCCTTAC	0.0913 ± 0.013
GTTATACA	0.195 ± 0.095
AGCAAATG	0.0747 ± 0.051
ACGACGCA	0.00737 ± 0.11
ATACTAAA	0.242 ± 0.038
TGCTGGAA	-0.0216 ± 0.063
